Assay outcomes deposited in PubChem by National Center for Advancing Translational Sciences (NCATS).
This excerpt belongs to a sample that is enriched for hits.
IMPase Li inh = membrane-permeable IMPase blocker, potentiated with lithium. CHO-M1 cells, IP1 TR-FRET (IP-One), carbachol + lithium. AID 1457. 210,000 compounds, 0.35% hits. Potency, µM (titrated, usually from 59.4 µM), usual class: inhibitors;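 further: IP1 builds up when IMPase is blocked and the TR-FRET signal falls; nearly all actives have a fitted effect of over 50% in size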
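Readout is a homogeneous TR-FRET IP1 immunoassay (Ex 320, Em 665 and 620), where raised cytosolic IP1 lowers signal. Cells were CHO-M1 treated 30 min at 37C with test compounds plus a little lithium; AC50 values came from Hill-equation fitting.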
IMPase inh = IMPase inhibition in cells; CHO-M1 cells, IP1 accumulation, HTRF TR-FRET ratio; inhibition (IP1 accumulation), % at 46.1 µM; 120,000 tested, under 10 active; P97697; active means well fitted curve in the direction sought with a large enough effect in the signal ratio, not every such curve was filed as active; inconclusive means small, poorly fitted or top-dose-only effect, or a change in a side signal; inactive means no such curve, though single readings can be large or run the other way; the % refers to the signal ratio;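 further: cells stimulated with carbachol in lithium chloride buffer; higher means more IMPase inhibition seen as more IP1 and lower FRET ratio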
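CHO-M1 cells (CHO stably expressing M1 receptor), compound up to 46 uM final, stimulated with carbachol (50 uM as added) in buffer with 50mM LiCl, pH 7.4, 30 min at 37C. Cytosolic IP1 read by TR-FRET; AC50 from Hill fits.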
PNC inhibitor = blocks assembly of the perinucleolar compartment; activity change (PNC), negative = inhibition, % at 10 µM; PC3M PTB-GFP, PNC prevalence imaging, 16 h; hits give low values; AID 2417; 140,000 compounds, 3.1% hits;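 active means readout at or below -70, meaning at least 70% loss of cells showing the perinucleolar compartment, a nuclear body marking cancer cells; inconclusive means readout between -30 and a set limit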
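PC3M cells stably expressing PTB-GFP, 750–1000 cells/well, treated 16 h at 37 °C with compound (23 nl of library stock), in duplicate. After paraformaldehyde fixation and Hoechst stain, imaged at 20x; PNC prevalence scored by image analysis.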
ALOX12 inhib = blocks human 12-lipoxygenase activity | P18054 | purified 12-hLO, xylenol orange hydroperoxide absorbance | 150,000 compounds, 0.12% hits | AID 1452 | Potency, µM (top dose mostly 57.1 µM), usual class: inhibitors; further: nearly all actives have a fitted effect of over 55% in size
Target sequence (P18054 whole entry, looked up): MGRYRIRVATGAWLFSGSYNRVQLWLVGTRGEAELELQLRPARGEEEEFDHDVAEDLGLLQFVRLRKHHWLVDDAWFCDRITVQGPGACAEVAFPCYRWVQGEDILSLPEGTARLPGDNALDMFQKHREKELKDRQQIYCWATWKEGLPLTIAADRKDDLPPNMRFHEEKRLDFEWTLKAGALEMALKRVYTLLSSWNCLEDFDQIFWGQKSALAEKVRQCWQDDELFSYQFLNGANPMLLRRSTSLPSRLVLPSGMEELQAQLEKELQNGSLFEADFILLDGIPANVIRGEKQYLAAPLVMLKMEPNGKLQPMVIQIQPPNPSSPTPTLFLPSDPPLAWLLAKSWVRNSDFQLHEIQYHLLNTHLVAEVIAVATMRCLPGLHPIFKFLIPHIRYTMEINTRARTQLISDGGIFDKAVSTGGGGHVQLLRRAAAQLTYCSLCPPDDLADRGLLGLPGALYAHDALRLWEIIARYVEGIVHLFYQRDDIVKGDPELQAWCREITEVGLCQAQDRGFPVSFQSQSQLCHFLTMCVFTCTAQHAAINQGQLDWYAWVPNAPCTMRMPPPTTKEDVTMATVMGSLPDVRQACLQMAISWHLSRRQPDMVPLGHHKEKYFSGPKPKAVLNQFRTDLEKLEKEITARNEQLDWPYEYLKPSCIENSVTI
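Hydroperoxide formation by human 12-lipoxygenase from 40 uM arachidonic acid was followed colorimetrically via ferric-xylenol orange complex, using the 573/405 nm absorbance ratio. Enzyme concentration was 150 nM, with 30 min reaction at room temperature.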
Numbers stand for hits; n = inactive; u = inconclusive; x = not tested or not shown; [ ] = dose if it differs, or a comment. Unless noted, the call rests on the fitted dose curve; in most records, active means well fitted curve in the direction sought with a large enough effect; inconclusive means small, poorly fitted or top-dose-only effect, or another doubt; inactive means no such curve, though single readings can be large; an effect the other way counts as inactive or inconclusive.

SMILES | IMPase Li inh | IMPase inh | PNC inhibitor | ALOX12 inhib
O=C(NCCOc1nc(N2CCCCC2)nc(N2CCOCC2)n1)Nc1ccccc1 | n | n | -107 | n
CC(NC(=O)NC(N)=O)(C(F)(F)F)C(F)(F)F | n | n | -109 | n
CC(C)COc1ccccc1C1CC(=O)Nc2cc3c(cc21)OCO3 (stereo unspecified) | x | n | x | x
COc1cc(C(=O)N2CCN=C2c2ccccc2)cc(OC)c1OC | n | n | -100 | n
O=C(CCc1ccc(S(=O)(=O)N2CCOCC2)cc1)OCc1nc2ccccc2s1 | n | n | n | n
COC(=O)c1ccc2nc(-c3ccc(S(C)(=O)=O)cc3)cn2c1 | 11.2µM | x | x | x
COc1ccc(-c2nnn(CC(=O)N3CCOCC3)n2)cc1 | n | n | n | n
CCC(Sc1nc(-c2ccccc2)c(C#N)c(=O)[nH]1)C(=O)Nc1nnc(C)s1 (stereo unspecified) | 3.2µM | u | u | n
CC(=O)c1c(C)[nH]c(C(=O)NCc2ccccn2)c1C | n | n | n | n
CCOC(=O)c1[nH]c(C)c(C(=O)NCc2ccccn2)c1C | n | n | -100 | n
COC(=O)c1ccccc1S(=O)(=O)N1CCc2nc(-c3ccc(OC)cc3C)c3c(c2C1)CO[C@@H](c1ccccc1)C3 | n | x | x | n[11.4 µM]
O=C(O)c1cccnc1SC1CC(=O)N(Cc2ccccc2)C1=O (stereo unspecified) | n | n | n | n
O=C(O)CCc1ccc(-c2ccc(Br)cc2)o1 | 8.9µM | u | u | n
O=C(c1cn(-c2ccccc2)nc1-c1ccc(Br)cc1)N1CCOCC1 | n | x | -113.8 | n
C/C(=N\NC(=O)c1ccoc1C)c1cccnc1 | n | n | -89 | n
CC1=NNC(=O)C1CCC(=O)N/N=C/C(Br)=C/c1ccccc1 (stereo unspecified) | x | n | -115 | n
CC[C@H](C)[C@@H]1O[C@]2(CC[C@@H]1C)C[C@H]1C[C@H](CC=C(C)[C@@H](O[C@H]3C[C@H](OC)[C@H](O[C@H]4C[C@H](OC)[C@H](O)[C@H](C)O4)[C@H](C)O3)[C@@H](C)C=CC=C3CO[C@@H]4[C@@H](O)C(C)=C[C@H](C(=O)O1)[C@@]34O)O2 | x | n | x | n
Cc1nn(-c2ccccc2)c(C)c1-c1cc(C(=O)N/N=C/c2cccnc2)[nH]n1 | n | x | x | x
CCOC(=O)C1(C(=O)O)NC(=O)CC1c1ccccc1 (stereo unspecified) | n | n | -95.2 | n
O=c1c(-c2cccs2)nc2cnc(N3CCNCC3)nc2n1C1CC1 | n | x | x | x
NC(Cc1cc(I)c(Oc2cc(I)c(O)c(I)c2)c(I)c1)C(=O)O (stereo unspecified) | n | x | x | n
Cc1ccc(-c2nnc(-c3cccc(Br)c3)o2)cc1 | n | n | n | n
CCC(C)C(NC(=O)OC(C)(C)C)C(=O)NC(C(=O)NC(C)C(N)=O)C(C)C (stereo unspecified) | n | x | x | x
NC(=S)c1cc2cc(Br)ccc2oc1=O | n | x | x | x
CCOC(=O)N1CCN(C2CC(=O)N(c3ccc(Cl)c(Cl)c3)C2=O)CC1 (stereo unspecified) | n | n | -100.0 | n
SMILES | IMPase Li inh | IMPase inh | PNC inhibitor | ALOX12 inhib
COc1ccc2c(C)cc(SCC(=O)Nc3ncc(Cl)cc3Cl)nc2c1 | 12.6µM | x | n | n
Cc1ccc(OCC(=O)Nc2ccc(N(C)C)cc2)cc1 | n | n | n | n
Cc1cccc(C(=O)NC(=S)Nc2ccccc2C(F)(F)F)c1 | n | x | n | u
CCN(CC)CCCNC(=O)c1ccc(-n2c(=O)c(=O)[nH]c3ccccc32)cc1 | x | x | x | n
N#CC1=C(N)C(C#N)(C#N)C(c2ccncc2)C2CN(C(=O)OCc3ccccc3)CC=C12 (stereo unspecified) | n | u | -118.9 | n
Cc1cc(NC(=O)CSC2=NCCS2)no1 | n | n | -108.6 | n
COc1ccc(CNCCNC(=O)c2cccs2)c(OC)c1OC | n | x | x | x
Cc1ccc(NC(=S)N(CCN(C)C)Cc2cc3cc(C)cc(C)c3[nH]c2=O)cc1 | n | x | -116 | n
Cc1cccc(C(=O)O)c1C[C@H]1NCC[C@H]2c3ccccc3N[C@@H]12 | n | x | x | n[11.4 µM]
COc1ccc2nc(SC)c(C#N)cc2c1 | 11µM | x | x | x
CCOC(=O)/C(C#N)=C1/C=Cc2ccccc2N1CC | n | n | -99 | n
Cn1c(-c2c(N)n(C3CCCC3)c3nc4ccccc4nc23)nc2ccccc21 | n | n | -94.4 | n
CCc1cccc2c(C(=O)COC(=O)c3nn(C)c(=O)c4ccccc34)c[nH]c12 | n | n | -108.6 | n
CC1(C)[C@@H](CC(=O)O)CCC[C@@H]1CC(=O)O | n | x | x | n[11.4 µM]
CCOc1cccc(NC(=O)c2cccc(F)c2)c1 | n | x | x | x
OCC#CCSc1nnc(-c2ccc(Br)cc2)o1 | n | n | n | n
N=C(c1ccc2ccccc2c1)c1ccccc1Cc1ccccc1 | n | x | x | n[11.4 µM]
COC(=O)C1C2CC3c4[nH]c5cc(OC)ccc5c4CCN3CC2CC(OC(=O)c2cc(OC)c(OC)c(OC)c2)C1OC (stereo unspecified) | n | n | x | n
CCc1cccc2c(C(=O)COC(=O)C3=NNC(=O)CC3)c[nH]c12 | n | x | x | x
Cc1cccc(SCc2noc(C(=O)NCC3CCCO3)c2C(=O)O)c1 (stereo unspecified) | n | n | -89.7 | n
C[N+](C)(CC#Cc1ccccc1)CC(=O)c1ccc(Cl)cc1 | n | x | -90.3 | n
Cc1ccc(C)c(C(=O)OCC(=O)Nc2ccc(N3CCOCC3)cc2)c1 | n | x | x | x
C=CCNC(=O)/C(=C\C=C\c1ccccc1)NC(=O)c1ccc(OCCCC)cc1 | n | n | -105 | n
COc1ccccc1NS(=O)(=O)c1cc(Cl)ccc1OC | n | n | -113.7 | n
Cn1c(-c2c(N)n(CCCc3ccccc3)c3nc4ccccc4nc23)nc2ccccc21 | 10µM | u | n | n
SMILES | IMPase Li inh | IMPase inh | PNC inhibitor | ALOX12 inhib
C[C@@]12CC[C@@H]3[C@@H](CC[C@H]4C[C@@H](O)CC[C@]43C)[C@H]1CC[C@@H]2c1cc(C(F)(F)F)n[nH]1 | n | x | x | n[11.4 µM]
CCOc1cc(/C=N/NC(=O)Cn2nc([N+](=O)[O-])cc2C)cc(Br)c1OCc1ccccc1F | n | n | n | n
CCOc1ccc(NC(=O)C2CCC(CNS(=O)(=O)c3ccc(Br)s3)CC2)cc1 (stereo unspecified) | x | n | x | x
O=C(CCn1c(=O)sc2ccccc21)NCc1ccc2c(c1)OCO2 | n | n | -118.9 | n
Cc1ccc(Cn2c(CN3CCOCC3)nc3c2c(=O)n(C)c(=O)n3C)cc1 | n | n | -100 | n
CCCCCCCc1cc2c(cn1)C(=O)C(C)(OC(C)=O)C(O)=C2Cl (stereo unspecified) | n | x | x | x
Cc1ccc(C(=O)N/C(=C/c2cccs2)C(=O)NCc2ccco2)cc1 | n | x | n | n
COc1cccc(-c2nc(CS(=O)(=O)CC(=O)Nc3c(C)cccc3C)c(C)o2)c1 | n | n | n | n
CCN(CC)c1ncnc2ccc(Br)cc12 | 25.1µM | n | u | n
COc1cc(OC)cc(C(=O)Nn2cc(C(=O)Nc3c(F)cccc3F)c3ccccc3c2=O)c1 | n | x | -113 | n
COc1ccccc1NS(=O)(=O)c1ccc(OC)c(OC)c1 | n | n | n | n
CCOC(=O)c1sc2ncn(/N=C/N(C)C)c(=O)c2c1C | n | n | -86.4 | n
COc1cc(NC(=O)c2cccs2)c(C(=O)OCC(=O)NC(=O)NC(C)(C)C)cc1OC | n | n | -98 | n
